# From PubChem BioAssay (Tox21)
# Inconclusive results are not listed. Unmarked numbers belong to inactive results. The source made the active and inactive calls. Unless noted, calls follow the shape of the dose curve; as a rule, active = well fitted cell-killing curve with a large enough effect in the repeat runs; inconclusive = weak or mixed curves, or effect the other way; inactive = no such curve, though single readings can be large or run the other way.
# Experiment: qHTS assay for small molecule agonists of the antioxidant response element (ARE) signaling pathway - cell viability counter screen (AID 743203; calls by dose curve; also: nearly all actives have a fitted effect of over 55% in size)
# Settings: ARE-bla HepG2 viability, CellTiter-Glo luminescence, 16 h; series mostly up to 73.3 µM; viability change, negative = cytotoxic: at the top concentration
# Procedure, shortened: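 Cytotoxicity was tested in parallel with the ARE reporter screen. ARE-bla HepG2 cells were exposed to compounds for 16 hrs, and viability was taken from CellTiter-Glo luminescence.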
# % is scaled to controls: 0 for no effect and ±100 for the full control effect.
row,SMILES,"viability change, negative = cytotoxic"
1,CNC(=O)O/N=C(\C)C(C)S(C)(=O)=O (centres undefined),9.1% [at 920 µM]
2,COP(=S)(NC(C)C)Oc1ccc(C)cc1[N+](=O)[O-] (centres undefined),5.86%
3,OCC(Br)CBr (centres undefined),0.983% [at 94.8 µM]
4,CC(C)N(C(=O)SC/C(Cl)=C/Cl)C(C)C,0.477% [at 94.8 µM]
5,COc1ccc2c(c1OC)C(=O)O[C@@H]2[C@H]1c2cc3c(cc2CCN1C)OCO3,-13%
6,ClSC(Cl)(Cl)Cl,1.11%
7,CCN(CC)C(=O)N[C@@H]1C=C2c3cccc4[nH]cc(c34)C[C@@H]2N(C)C1,1.92%
8,CCCCCON=O,-12.8% [at 94.8 µM]
9,O=C(N[C@H]1N=C(c2ccccc2F)c2cccc3c2N(CC3)C1=O)c1cc2ccccc2[nH]1,-0.562%
10,[O-][Cl+3]([O-])([O-])O,-12.5% [at 94.8 µM]
11,CCC1(CC)C(=O)N=C(O)NC1=O,1.99%
12,O=c1c2ccccc2c(=O)c2c1cc(Cl)c1[nH]c3c([nH]c12)c(Cl)cc1c(=O)c2ccccc2c(=O)c13,9.77%
13,CNC(C)(C)Cc1ccccc1,2.2%
14,O=P(Cl)(Cl)Cl,0.338% [at 94.8 µM]
15,c1cc[n+]2c(c1)-c1cccc[n+]1CC2,-13.2%
16,CN1[C@@H]2CC[C@H]1CC(O)C2 (some centres undefined),-0.0001% [at 94.8 µM]

# Experiment: qHTS assay for small molecule activators of the heat shock response signaling pathway - cell viability counter screen (AID 743209); also: nearly all actives have a fitted effect of over 50% in size; also: potency is read from the fitted curve at half-maximal effect
# Settings: HSE-bla HeLa viability, CellTiter-Glo luminescence, 5 h; series mostly up to 62.6 µM; activity change, negative = cytotoxicity: at the top concentration
# Procedure, shortened: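 Cytotoxicity counter screen run in parallel with the HSE beta-lactamase reporter, using the same wells. HeLa HSE-bla cells received compound for 5 h at 37 C; ATP-based CellTiter-Glo luminescence was measured after 30 min at room temperature.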
SMILES,"activity change, negative = cytotoxicity",Potency
O=C(NC(=O)c1ccccc1Cl)Nc1ccc(OC(F)(F)F)cc1,10.3%,
Cc1ccccc1OP(=O)(Oc1ccccc1C)Oc1ccccc1C,-15.8% [at 81.1 µM],
C[N+]1(C)[C@@H]2CC[C@H]1CC(OC(=O)C(CO)c1ccccc1)C2 (some centres undefined),-4.04%,
CN1CCc2cc(Cl)c(O)cc2[C@H]2c3ccccc3CC[C@@H]21,14.7%,
O.O.O.O=C([O-])[C@H]([O-])[C@@H]([O-])C(=O)[O-].O=C([O-])[C@H]([O-])[C@@H]([O-])C(=O)[O-].[K+].[K+].[Sb+3].[Sb+3],-14.6% [at 81.1 µM],
C=CCBr,2.68% [at 81.1 µM],
C=CC(=C)C,4.17%,
CCC1COC(Cn2cncn2)(c2ccc(Cl)cc2Cl)O1 (centres undefined),-2.57%,
CC(C)=CCN1CC[C@@]2(C)c3cc(O)ccc3C[C@@H]1[C@@H]2C,-5.42% [at 81.1 µM],
CCOP(=O)(Sc1ccccc1)Sc1ccccc1,-20.8%,
CCC[CH2][Sn]([CH2]CCC)([CH2]CCC)[O][Sn]([CH2]CCC)([CH2]CCC)[CH2]CCC,,380 nM (active)
COCCC#N,4.69%,
CCN(CC)CCN1C(=O)CN=C(c2ccccc2F)c2cc(Cl)ccc21,1.52%,
C=CCOC(=O)c1ccccc1N,-5.34% [at 81.1 µM],
Oc1ccc([C@H]2CNCc3c2ccc(O)c3O)cc1O,-20.7%,
c1ccc2nc(N3CCNCC3)ccc2c1,19.9%,
N#Cc1c[nH]cc1-c1cccc2c1OC(F)(F)O2,3.28%,
O=[N+]([O-])c1ccccc1-c1ccccc1,18.8%,
Nc1nc(N)nc(Cl)n1,-10.1%,

SMILES,"activity change, negative = cytotoxicity",Potency
Oc1ccc2[nH]cc(CCCCN3CC=C(c4ccccc4)CC3)c2c1,-9.59%,
Nc1ccc(N=Nc2ccccc2)cc1,14.1% [at 81.1 µM],
CCCCN(CCCC)C(=S)[S-].CCCCN(CCCC)C(=S)[S-].[Ni+2],-3.2%,
CNC(=O)O/N=C(\C)C(C)S(C)(=O)=O (centres undefined),-1.46% [at 765 µM],
COP(=S)(NC(C)C)Oc1ccc(C)cc1[N+](=O)[O-] (centres undefined),5.17%,
OCC(Br)CBr (centres undefined),-2.21% [at 81.1 µM],
CC(C)N(C(=O)SC/C(Cl)=C/Cl)C(C)C,-9.93% [at 81.1 µM],
COc1ccc2c(c1OC)C(=O)O[C@@H]2[C@H]1c2cc3c(cc2CCN1C)OCO3,3.85%,
ClSC(Cl)(Cl)Cl,-3.33%,
CCN(CC)C(=O)N[C@@H]1C=C2c3cccc4[nH]cc(c34)C[C@@H]2N(C)C1,-3.56%,
CCCCCON=O,-13.2% [at 81.1 µM],
O=C(N[C@H]1N=C(c2ccccc2F)c2cccc3c2N(CC3)C1=O)c1cc2ccccc2[nH]1,-7.71%,
[O-][Cl+3]([O-])([O-])O,-1.49% [at 81.1 µM],
CCC1(CC)C(=O)N=C(O)NC1=O,0.188%,
O=c1c2ccccc2c(=O)c2c1cc(Cl)c1[nH]c3c([nH]c12)c(Cl)cc1c(=O)c2ccccc2c(=O)c13,7.68%,
CNC(C)(C)Cc1ccccc1,5.52%,
O=P(Cl)(Cl)Cl,-0.0371% [at 81.1 µM],
c1cc[n+]2c(c1)-c1cccc[n+]1CC2,-14.7%,
CN1[C@@H]2CC[C@H]1CC(O)C2 (some centres undefined),-3.84% [at 81.1 µM],
